Hits are enriched below; roughly 1.3% of the tested compounds scored in any of these assays.
NPR1 activator – GC-A (human) enzyme activation; P16066; HEK293 GC-A cells, cGMP TR-FRET, EC30 ANP; 0% at EC30 ANP, 100% saturating ANP; activation, % at 10 µM; 370,000 compounds, 0.14% hits; in the data active = activation above about 40%
NPR2 activator – GC-B (human) receptor activation; activation, % at 10 µM; 370,000 compounds, 0.11% hits; AID 1920062; HEK293-GC-B cells, CNP EC30, cGMP TR-FRET; 0% at EC30 CNP, 100% saturating CNP;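 active = activation at 10 µM reaching about 35% in either raw or pattern-adjusted values, limit read from the data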
ADAM17 inh – inhibits human ADAM17. P78536. recombinant ADAM17, EDANS/DABCYL FRET peptide cleavage. inhibition, % at 6.95 µM. 370,000 compounds, 0.83% hits;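 active = inhibition above the mean of compounds lying between control limits plus 3 SD, set per campaign, cut at about 8.5% in these data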
Target sequence (P78536 215-824 limits assumed): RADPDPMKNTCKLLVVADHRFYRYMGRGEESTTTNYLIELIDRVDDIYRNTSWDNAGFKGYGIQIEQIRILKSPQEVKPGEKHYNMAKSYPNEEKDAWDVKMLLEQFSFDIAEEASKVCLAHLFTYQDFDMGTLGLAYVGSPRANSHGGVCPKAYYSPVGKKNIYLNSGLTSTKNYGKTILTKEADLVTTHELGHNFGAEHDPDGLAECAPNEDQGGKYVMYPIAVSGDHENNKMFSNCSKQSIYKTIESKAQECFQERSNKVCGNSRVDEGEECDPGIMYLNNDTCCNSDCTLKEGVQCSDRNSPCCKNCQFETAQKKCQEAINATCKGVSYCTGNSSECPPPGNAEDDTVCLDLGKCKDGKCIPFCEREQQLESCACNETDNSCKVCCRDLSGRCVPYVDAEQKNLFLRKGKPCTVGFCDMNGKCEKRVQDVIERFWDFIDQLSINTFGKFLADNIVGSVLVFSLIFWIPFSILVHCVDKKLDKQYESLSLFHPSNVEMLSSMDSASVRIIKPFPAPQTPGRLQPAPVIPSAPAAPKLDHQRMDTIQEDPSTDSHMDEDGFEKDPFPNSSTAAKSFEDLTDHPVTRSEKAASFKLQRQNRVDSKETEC
ADAM10 inh – inhibitors of human ADAM10. recombinant ADAM10, EDANS/DABCYL FRET peptide cleavage, 3 h. inhibition, % at 7 µM. O14672. 370,000 compounds, 0.62% hits;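 active = inhibition above a per-campaign cutoff equal to the mean of compounds falling between control-based bounds plus 3 SD, cut at about 20% in these data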
ADAM10 ctr – ADAM10 inhibition, counter-screen for ADAM17 exosite hits; shares compounds with ADAM17 inh; recombinant ADAM10, EDANS/DABCYL FRET peptide cleavage, 3 h; inhibition, % at 6.95 µM; 2,900 compounds, 47% hits;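 active = mean inhibition over the triplicate runs exceeds the activity threshold set in the earlier primary screen, cut at about 20% in these data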
ADAM17 confirm – human ADAM17 inhibition, confirmation | recombinant ADAM17, EDANS/DABCYL QFRET peptide cleavage | 2,900 compounds, 65% hits | shares compounds with ADAM17 inh | AID 743257 | inhibition, % at 6.95 µM;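 active = mean inhibition across replicates above the hit cutoff set in the primary screen, cut at about 8.5% in these data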
Each line names hits and unclear results; the compound was inactive in the other large screens (follow-up assays come after a bar, where shown).

N#Cc1c(-c2ccccc2)c(-c2ccccc2)nn(CC(=O)NNC(=O)Nc2ccc(Cl)c(Cl)c2)c1=O	ADAM17 inh 15 | ADAM10 ctr 27 | ADAM17 confirm 18
C=CCC[C@@H](Cc1ccc(F)cc1)C(=O)OC[C@@H]1CCCN1C(=O)[C@@H](CC=C)CC(=O)N[C@@H](CO)Cc1ccccc1	ADAM17 inh 9.1 | ADAM10 ctr inactive | ADAM17 confirm 9.3
CCCN(CC1CC1)C(=O)CSc1nnc(-c2ccncc2)n1-c1ccc(OC)cc1	none
CSCCC(NS(=O)(=O)c1ccc(Cl)cc1)C(=O)OCC(=O)c1c(C)[nH]c2ccccc12 (centres undefined)	ADAM17 inh 9.7 | ADAM10 ctr 29 | ADAM17 confirm 17
COc1ccc(NC(=O)C2Cc3c(-c4ccccc4Oc4ccccc4)ccnc3O2)cc1 (centres undefined)	ADAM17 inh 9.6 | ADAM10 ctr inactive | ADAM17 confirm inactive
O=C(Nc1cccc(C(F)(F)F)c1)C(SCCO)c1ccccc1 (centres undefined)	none
CC(=O)NC12CC3CC(C1)CC(C(=O)Nc1nc4ccc(F)cc4s1)(C3)C2	NPR1 activator 43, ADAM17 inh 8.6 | ADAM10 ctr inactive | ADAM17 confirm inactive
c1ccc(CCn2nnnc2C(c2cccs2)N2CCOCC2)cc1 (centres undefined)	none
O=C(Nc1ccc(Nc2ccccc2)cc1)c1ccc(Cl)cc1Cl	ADAM17 inh 12 | ADAM10 ctr 36 | ADAM17 confirm 25
Cc1cccc(N2CCN(C(=O)c3ccc(CS(=O)Cc4ccc(Cl)cc4)o3)CC2)c1C (centres undefined)	ADAM17 inh 11 | ADAM10 ctr inactive | ADAM17 confirm 12
CCC(C(=O)Nc1cccc(C(F)(F)F)c1)c1ccccc1 (centres undefined)	ADAM17 inh 8.7 | ADAM10 ctr 20 | ADAM17 confirm 9.4
COc1ccc(S[C@]2(C(=O)N3CCOCC3)CC(=O)N(C(=O)CCc3ccccc3)[C@@H]2c2ccc(OC)cc2)cc1	none
CN(C)S(=O)(=O)c1ccc(/C(O)=C2/C(=O)C(=O)N(Cc3cccnc3)C2c2ccco2)cc1 (centres undefined)	ADAM17 inh 12 | ADAM10 ctr inactive | ADAM17 confirm inactive
CC(O)C(NS(=O)(=O)c1ccc(Cl)cc1)C(=O)OCC(=O)c1c[nH]c2ccccc12 (centres undefined)	none
CCC1CCCCN1C(=O)COC(=O)c1cc(C)nc2ccccc12 (centres undefined)	none
O=C(NCc1ccccc1)C1=C[C@H](c2ccc(C(F)(F)F)cc2)C[C@H](OCc2ccc(CO)cc2)O1	ADAM17 inh 14 | ADAM10 ctr inactive | ADAM17 confirm inactive
CCOc1ccc(-c2n[nH]c(C)c2-c2ccccc2OC)c(O)c1	none
CC(Oc1ccc(Cl)cc1)c1ccnn1S(=O)(=O)c1ccccc1 (centres undefined)	ADAM17 inh 8.9 | ADAM10 ctr inactive | ADAM17 confirm 15
Cc1cc(C)cc(-n2c(SCC(=O)NCc3ccco3)nc3ccccc3c2=O)c1	ADAM17 inh 10 | ADAM10 ctr inactive | ADAM17 confirm 8.7
COc1ccc(S[C@]2(C(=O)N3CCOCC3)CC(=O)N(c3ccc(OC)cc3)[C@@H]2c2ccc(OC)cc2)cc1	none
COc1cc(NCc2ccccc2)c2ncn(Cc3ccccc3)c2c1	ADAM17 inh 12 | ADAM10 ctr inactive | ADAM17 confirm inactive
CC1OC(c2ccccc2)OC2COC(c3ccccc3)OC12 (centres undefined)	none
Nc1ccccc1-c1nc2ccccc2[nH]1	none
CC(=O)c1cccc(-c2ccnc3c2CC(C(=O)Nc2cccc(OC(F)(F)F)c2)O3)c1 (centres undefined)	none
C#CCN1C(=O)S/C(=C/C=C/c2ccc(N(C)C)cc2)C1=O	none
C=CC[C@@H](Cc1ccc(F)cc1)C(=O)OC[C@@H]1CCCN1C(=O)[C@H](CC=C)CC(=O)N(CCO)Cc1ccccc1	ADAM17 inh 10 | ADAM10 ctr inactive | ADAM17 confirm inactive
O=C(NCC1CCCO1)c1cnn2c1NC(c1ccccc1)CC2C(F)(F)F (centres undefined)	ADAM17 inh 11 | ADAM10 ctr inactive | ADAM17 confirm inactive
O=[N+]([O-])c1cccc(-c2noc(-c3ccco3)n2)c1	none
O=C(NCc1ccccc1)C1=C[C@@H](c2ccc(Br)cc2)C[C@@H](OCc2ccc(CO)cc2)O1	none
CN(C)C(=O)c1ccc(NC(=O)COC(=O)CCN=C2NS(=O)(=O)c3ccccc32)cc1	none
CCOC(=O)CSC1=C(C#N)C(c2ccc(F)cc2)C(C(C)=O)=C(C)N1 (centres undefined)	ADAM17 inh 9.9 | ADAM10 ctr inactive | ADAM17 confirm inactive
Cc1cn(CCC(=O)Nc2ccccc2N2CCOCC2)c2ccccc12	ADAM17 inh 8.9 | ADAM10 ctr 25 | ADAM17 confirm 12
CCc1cc(-c2n[nH]c(C)c2-c2ccccc2Cl)c(O)cc1OC	ADAM17 inh 8.7 | ADAM10 ctr 32 | ADAM17 confirm 16
Cc1nc2c(OCCC3CCCCC3)cccn2c1N(C)C(=O)CCC1CCCC1	none
COc1ccc(NC(=O)c2cc(-c3cc(Cl)ccc3C)n[nH]2)cc1OC	none
O=C(Nc1cccc(OC(F)(F)F)c1)C1Cc2c(-c3ccc(Cl)cc3)ccnc2O1 (centres undefined)	ADAM17 inh 10 | ADAM10 ctr inactive | ADAM17 confirm inactive
CCOC(=O)c1ccc(NC(=O)CSc2nnc(SCc3cccc4ccccc34)s2)cc1	none
Cc1ccc(C)c(NC(=O)C2CC(O)CN2C(=O)Oc2ccccc2)c1 (centres undefined)	none
CCc1nc2ccc(C(=O)Nc3cccc(OCC(=O)N(C)C)c3)cn2c1N(CC)CCOC	none
COc1ccc(Cn2nnnc2C(c2cccs2)N2CCOCC2)cc1 (centres undefined)	ADAM17 inh 8.7 | ADAM10 ctr inactive | ADAM17 confirm 11
CCS(=O)(=O)N1CCN(C(=O)c2cccc3ccccc23)CC1	none
O=C1NN(c2ccccc2)C(=O)/C1=C/c1ccc(Sc2ccc(Cl)cc2)o1	none
COc1cc(/C(C)=N\NC(N)=S)cc(OC)c1OC	none
COc1ccc(S[C@]2(C(=O)N3CCN(C(C)=O)CC3)CC(=O)N(C(=O)CCc3ccccc3)[C@@H]2c2ccc(OC)cc2)cc1	ADAM17 inh 16 | ADAM10 ctr 24 | ADAM17 confirm 13
Cc1cc(C(=O)CCC(=O)N(C)CC(=O)Nc2ccccc2Br)c(C)s1	ADAM17 inh 11 | ADAM10 ctr inactive | ADAM17 confirm inactive
O=C(/C=C/c1cccc([N+](=O)[O-])c1)NCCSCc1ccccc1Cl	ADAM17 inh 8.9 | ADAM10 ctr 27 | ADAM17 confirm 14

Source: PubChem
